SMILES strings stand for the structures. Hit rate of the full screen: of about 310,000 compounds, about 2,200 (0.71%) showed an effect of 50% or more. The effect is printed as a negative number. For the sample, strong results were picked, then their nearest neighbours and some compounds at random.

The text below walks through data of paper PMC4336329 (PLoS ONE, 2015).

The target of this experiment is human ether-à-go-go-related gene (hERG) potassium channel (human, UniProt Q12809). Description: primary screen, population patch clamp on CHO cells stably expressing hERG; higher = less effect of the substance.
Chain of human ether-à-go-go-related gene (hERG) potassium channel (Q12809 whole entry, looked up): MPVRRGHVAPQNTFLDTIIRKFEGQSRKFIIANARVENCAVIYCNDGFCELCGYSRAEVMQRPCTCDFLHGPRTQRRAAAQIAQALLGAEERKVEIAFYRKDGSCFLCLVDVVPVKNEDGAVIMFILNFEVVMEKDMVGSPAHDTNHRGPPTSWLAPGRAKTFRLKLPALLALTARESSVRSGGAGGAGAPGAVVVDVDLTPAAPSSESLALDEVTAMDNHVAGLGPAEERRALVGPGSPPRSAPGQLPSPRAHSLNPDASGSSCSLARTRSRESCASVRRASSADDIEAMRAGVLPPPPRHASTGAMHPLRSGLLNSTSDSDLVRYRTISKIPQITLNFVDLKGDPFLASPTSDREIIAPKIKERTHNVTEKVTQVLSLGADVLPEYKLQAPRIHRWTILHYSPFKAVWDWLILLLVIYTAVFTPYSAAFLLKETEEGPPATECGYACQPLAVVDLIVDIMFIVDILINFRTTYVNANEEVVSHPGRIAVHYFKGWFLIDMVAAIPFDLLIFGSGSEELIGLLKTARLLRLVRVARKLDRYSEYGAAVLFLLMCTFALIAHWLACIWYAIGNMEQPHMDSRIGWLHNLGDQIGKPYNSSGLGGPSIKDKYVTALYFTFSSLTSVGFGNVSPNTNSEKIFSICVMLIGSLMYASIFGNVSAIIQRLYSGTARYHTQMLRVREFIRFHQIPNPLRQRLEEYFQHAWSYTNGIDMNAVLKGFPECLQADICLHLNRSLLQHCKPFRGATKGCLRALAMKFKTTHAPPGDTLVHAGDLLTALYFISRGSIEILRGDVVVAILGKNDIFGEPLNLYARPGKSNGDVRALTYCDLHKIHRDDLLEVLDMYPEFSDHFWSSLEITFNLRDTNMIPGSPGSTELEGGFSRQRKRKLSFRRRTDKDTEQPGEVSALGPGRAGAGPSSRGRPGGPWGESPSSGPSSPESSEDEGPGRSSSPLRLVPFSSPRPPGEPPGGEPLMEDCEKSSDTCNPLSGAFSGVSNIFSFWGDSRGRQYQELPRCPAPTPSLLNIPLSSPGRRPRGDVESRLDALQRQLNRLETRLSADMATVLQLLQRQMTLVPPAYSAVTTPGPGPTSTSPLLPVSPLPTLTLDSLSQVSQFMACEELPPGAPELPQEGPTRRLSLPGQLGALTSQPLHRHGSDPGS
As to `COc1ccc(/C=N/Nc2nc(N3CCCC3)nc(N3CCCC3)n2)cc1O`, the “hERG current change (%, negative = inhibition) at 1uM” value was 7.51%.

Regarding `Cc1cc(=O)oc2cc(OCCCN3C(=O)c4ccccc4C3=O)ccc12`, the “hERG current change (%, negative = inhibition) at 1uM” value turned out to be -0.574%. With `Cc1ccc(CN2C(=O)C3CCCN3c3ncccc32)cc1` (stereo not drawn), the “hERG current change (%, negative = inhibition) at 1uM” value is on record as 12.7%. `CCCN(CCC)CCNC(=O)C1CC(=O)N(c2ccc(OC)cc2)C1c1ccc(OC)cc1` (stereo not drawn): the “hERG current change (%, negative = inhibition) at 1uM” value is on record as -18.1%. The same measure for `CCOC(=O)C1(Cc2cccc(F)c2)CCN(CC2CC2)CC1`: -2.54%.

`Brc1ccc2c(c1)C(OC1CN3CCC1CC3)c1ccccc1CS2.O=C(O)/C=C\C(=O)O` (stereo not drawn): the “hERG current change (%, negative = inhibition) at 1uM” value is -27.6%. Under `CC(C)=CCCC(C)CN1CCC(n2nccc2NC(=O)c2cccnc2)CC1` (stereo not drawn) stands -5.79%; under `Cc1ccccc1CSc1nnc(-c2ccccn2)n1C`, 10.8%. For `COc1ccc(/C=C/C(=O)Oc2ccc(C)cc2)cc1`, the “hERG current change (%, negative = inhibition) at 1uM” value is 1.29%. For the compound `OCC1(Cc2ccc(F)cc2)CCCN(CCc2ccccc2)C1` (stereo not drawn), the “hERG current change (%, negative = inhibition) at 1uM” value was determined as -0.0287%. `CN1CCN(C(=O)/C(=C\c2cccs2)NC(=O)c2ccccc2)CC1`: the “hERG current change (%, negative = inhibition) at 1uM” value is reported as -78.3%. Under `O=[N+]([O-])c1ccc(N2CCN(c3ccccc3)CC2)cc1` stands 9.45%; under `CC(=O)Oc1ccc(/C(C)=N\N2CCN(Cc3ccc(Cl)cc3)CC2)cc1`, -16.4%. Under `CSc1ccc(/C=C(\NC(=O)c2ccccc2)C(=O)NCCN2CCOCC2)cc1` stands -44.3%; under `CCOc1ccccc1CN1CCN(Cc2cccc3c2OCO3)CC1CCO` (stereo not drawn), -2.66%. For `O=C(CN1CCN(CC(=O)Nc2ccccn2)CC1)Nc1ccccn1`, the “hERG current change (%, negative = inhibition) at 1uM” value is on record as -9.95%.

With `Cc1cccn2c(=O)c3cc(C#N)c(=NC(=O)c4ccncc4)n(CCCOC(C)C)c3nc12`, the “hERG current change (%, negative = inhibition) at 1uM” value is listed as -89.7%. The same measure for `CCCCCCN1C=CC=C/C1=C/C=C(C#N)C#N`: -26.6%. Turning to `COc1ccc(CC(=O)NCC2CCCN(Cc3ccc(F)cc3F)C2)cc1` (stereo not drawn), the “hERG current change (%, negative = inhibition) at 1uM” value was 8.71%. In the case of `CCNC(=O)/C(=C/c1cccc([N+](=O)[O-])c1)NC(=O)c1ccc(C)cc1`, the “hERG current change (%, negative = inhibition) at 1uM” value came out at -17.3%. Under `CCc1ccc(C(=O)c2cnc3ccc(OC)cc3c2N2CCN(CC)CC2)cc1` stands -46.6%; under `CCOC(=O)c1ccc(NC(=S)N(CCN2CCCCCC2)Cc2ccco2)cc1`, -87.2%. The same measure for `CCN1CCCC1CN(Cc1cc2ccc(C)cc2[nH]c1=O)C(=S)Nc1ccc(F)cc1` (stereo not drawn): -70.6%. The same measure for `CCCCNc1ccccc1C(=O)OCC(=O)Nc1ccc(S(N)(=O)=O)cc1`: 0.586%; for `CCOCc1c(C(=O)NC2CCCCCC2)oc2ccccc12`: -1.11%. Consider `Nc1ccc(OCc2ccccc2)cc1`, for which the “hERG current change (%, negative = inhibition) at 1uM” value turned out to be 10.7%. Under `CN=C1c2c(-c3ccccc3)c3cc(OC)ccc3n2CCN1C.Cl` stands -31.6%; under `CC1CN(C(=O)C(Sc2ccccc2)c2ccccc2)CC(C)O1` (stereo not drawn), 5.46%; under `COc1ccc2[nH]cc(CCNC(=O)CCC3CCCCC3)c2c1`, 1.77%.

As to `CN1C(C(=O)NCc2ccc(OC(F)(F)F)cc2)CC2Cn3c(nc4cc5ccccc5cc43)C21` (stereo not drawn), the “hERG current change (%, negative = inhibition) at 1uM” value is recorded as -14.7%. Under `COc1cccc(OC)c1OCCCCN1CCCC1` stands 4.67%; under `CCOC(=O)c1ccc(S(=O)(=O)N2CCN(CC(O)COc3cccc(C(C)=O)c3)CC2)cc1.O=C(O)C(=O)O` (stereo not drawn), 10%; under `Cc1ccc2nc(SCC(=O)NCc3ccco3)nc(=O)n2c1`, 11.3%.

For `CCOC(=O)c1cnc2ccc(OC)cc2c1NCCN1CCOCC1`, the “hERG current change (%, negative = inhibition) at 1uM” value turned out to be -13.3%.

Regarding `Cc1ccc(-n2cccn2)c(CN2CCCC(C(=O)c3sccc3C)C2)c1` (stereo not drawn), the “hERG current change (%, negative = inhibition) at 1uM” value is recorded as -82.8%. The same measure for `Cc1ccc(-n2c(SCC(N)=O)nnc2-c2ccccn2)cc1C`: 13%. With `COc1cccc(C(=O)Nc2cccc(C(C)=O)c2)c1`, the “hERG current change (%, negative = inhibition) at 1uM” value is 11.4%. The same measure for `Nc1ccccc1C(=O)N=Nc1[nH]c(N)c2ccccc12`: 21%; for `c1ccc2c(N3CCCC3)nc(-c3ccncc3)nc2c1`: 1.09%.

For `CC/C(=N/Nc1ccccc1)c1cnnc(-c2ccccc2)n1`, the “hERG current change (%, negative = inhibition) at 1uM” value is 0.406%. Under `N#Cc1c(N)n(CCc2ccc(F)cc2)c2nc3ccccc3nc12` stands 19.9%; under `Cl.OC(c1cccc(Cl)c1)(c1cccc(Cl)c1)C1CN2CCC1CC2` (stereo not drawn), -69.6%; under `CCN1CCN(CC(=O)Nc2cc(C(F)(F)F)ccc2OCCOC)CC1.O=C(O)C(=O)O`, -70.9%. The same measure for `CCN(CC)CCCN(C(=O)c1ccco1)c1nc(-c2ccc(C)cc2)cs1.Cl`: -90.2%; for `CCOc1ccc(CSC(=N)N)cc1[N+](=O)[O-].Cl`: -50.3%. Consider `Cc1ccc(-n2nnnc2SCC(=O)Nc2ccccc2-c2ccccc2)cc1C`, for which the “hERG current change (%, negative = inhibition) at 1uM” value stood at 2.73%. The same measure for `CCOC(=O)c1c(NC(=O)CN2CCOCC2)sc2c1CC(C)(C)OC2`: 11.7%; for `CN1CCCN(C(=O)c2ccc(Br)s2)CC1`: 1.6%; for `CCN(CC)CCN(C(=O)C1=COCCO1)c1nc2c(OC)ccc(OC)c2s1.Cl`: -84.9%. The same measure for `Nc1cc(=O)[nH]c(SCC(=O)Nc2ccc(Cl)c(Cl)c2)n1`: 1.55%; for `Cn1cnnc1SCC(=O)NCc1cccc(C(F)(F)F)c1`: 24.1%.

Turning to `CCOc1ccc(C(=O)N2CCN(CCc3ccccc3)CC2)cc1OCC`, the “hERG current change (%, negative = inhibition) at 1uM” value was -77.5%.

For the compound `C=CCC1c2cccc(C(=O)O)c2C(=O)N1c1cccc(C)c1` (stereo not drawn), the “hERG current change (%, negative = inhibition) at 1uM” value amounted to 11.5%. The same measure for `C=CCC(=O)N(CC)CC1CCCN(CCc2cccc(F)c2)C1` (stereo not drawn): -17.6%; for `NC1=NC[C@@H](Cc2ccc(O)cc2)N1CCC12CC3CC(CC(C3)C1)C2`: 10.4%; for `COc1cc2c(=O)n(CCC(=O)NCC3CCCO3)c(=O)n(CC(=O)Nc3ccc(C)c(C)c3)c2cc1OC` (stereo not drawn): 11.6%.

`COc1ccc(CN2CCCC(CNC(=O)c3ccc(F)cc3)C2)c(C)c1C` (stereo not drawn): the “hERG current change (%, negative = inhibition) at 1uM” value amounted to -46.2%.

For the compound `CCC1CCCCN1CCCNC(=O)c1cn(CC)c2ccc(S(=O)(=O)N(C)C3CCCCC3)cc2c1=O` (stereo not drawn), the “hERG current change (%, negative = inhibition) at 1uM” value is on record as -75.5%.

Consider `CC1CC(C)CN(CCCNC(=O)Cn2cccc2C(=O)c2ccccc2)C1` (stereo not drawn), for which the “hERG current change (%, negative = inhibition) at 1uM” value is recorded as -25%. The same measure for `Cc1ccc2nc3nc(NCC4CCCO4)c(C(=O)NC4CCCCC4)cc3c(=O)n2c1` (stereo not drawn): -76.8%; for `Cc1ccc(COc2coc(CN3CCN(C(=O)c4ccco4)CC3)cc2=O)cc1`: -16.4%. Under `O=S(=O)(c1ccccc1)c1nc(-c2ccco2)oc1N1CCCCCC1` stands 11.4%. Under `O=C(NCCCn1ccnc1)C(=O)c1c[nH]c2ccccc12` stands 3.2%; under `CN(C)C/C=C(/c1ccc(Br)cc1)c1cccnc1.Cl`, -60.8%. On to `COC(=O)CCC(=O)N(C)CC1CCCN(CCc2cccc(C(F)(F)F)c2)C1` (stereo not drawn), for which the “hERG current change (%, negative = inhibition) at 1uM” value is -39.9%.

In the case of `CN1CCN(C(=O)c2cnn(-c3ccccc3)c2NC(=O)c2ccccc2Br)CC1`, the “hERG current change (%, negative = inhibition) at 1uM” value was 15.2%. The same measure for `Cc1ccc(NC(=O)CN2C(=O)CCSc3ccc(S(=O)(=O)N4CCCC4)cc32)cc1`: 19%; for `Cn1cc(Cl)c(-c2n[nH]c(=S)n2-c2ccccc2)n1`: 14%. Consider `COc1ccc(C(=O)C2CCCN(Cc3c(O)cccc3OC)C2)cc1OC` (stereo not drawn), for which the “hERG current change (%, negative = inhibition) at 1uM” value came out at -7.05%. As to `CCOc1ccc(CCNC(=O)c2cc(C)nc3ccccc23)cc1OCC`, the “hERG current change (%, negative = inhibition) at 1uM” value is on record as -10.6%. With `COc1ccc(-c2[nH]ncc2CN2CCC(c3ccncc3)CC2)cc1F`, the “hERG current change (%, negative = inhibition) at 1uM” value was -51.4%. The same measure for `C/C(N)=C(/C#N)C(=O)CSc1nc2cc(Cl)ccc2s1`: -7.65%; for `COc1ccc(Cc2nnc(NC(=O)Nc3ccccc3F)s2)cc1`: 15.2%; for `O=C(COc1ccc2ccccc2c1)N1CCN(C(=O)c2ccc([N+](=O)[O-])cc2)CC1`: -69.3%. The same measure for `Cc1oc(-c2cccc(Cl)c2)nc1CN1CCCC(C(=O)NCc2ccco2)C1` (stereo not drawn): -45%; for `COc1cc(NC(=O)CCN2CCN(C/C=C/c3ccccc3)CC2)cc(OC)c1`: -36.8%; for `O=[N+]([O-])c1cccc(CN2CCC(Cc3ccccc3)CC2)c1`: -45.6%. Under `COC(=O)c1ccc(C(=O)NC2CC(C)(C)Cc3c2cnn3-c2ccc(F)cc2)nc1` (stereo not drawn) stands -0.769%; under `COc1ccc(-c2noc(CCC(=O)NCCCN3CCC(C)CC3)n2)cc1`, 9.03%; under `Cc1ccccc1N1CCN(CC(=O)Nc2ccccc2C(=O)NC2CC2)CC1`, -35.4%.

For the compound `CCCN(CCC)CCCNC(=O)C1CCN(S(=O)(=O)c2cccc3nsnc23)CC1`, the “hERG current change (%, negative = inhibition) at 1uM” value was determined as 12.5%. Turning to `COc1ccc(C2CC(C(F)(F)F)n3nc(C(=O)N(C)Cc4cn(C)nc4C)c(Cl)c3N2)cc1` (stereo not drawn), the “hERG current change (%, negative = inhibition) at 1uM” value is on record as -3.33%. The same measure for `Cc1nc2c(C(=O)N3CCCC3)cnn2c(C)c1Cc1c(F)cccc1Cl`: -11.4%; for `COc1cccc(CN2CCN(Cc3[nH]c4ccccc4c3C)CC2CCO)c1` (stereo not drawn): -11.2%.
